# From PubChem BioAssay AID1233 (SRMLSC, 2008)
# Potency and affinity values are given separately. The source made the active and inactive calls.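 Rule for the calls: active = a dose-response curve fit returns a half-maximal inhibitory concentration, extrapolated values included; inactive = the fit returns no such concentration.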
# Molecular target: HMG-CoA reductase [Enterococcus faecalis] (UniProt Q9FD70)
# Assay: inhibitors of E. faecalis class II HMGR, confirmation, biochemical, Enterococcus faecalis (AID 1233)
# Conditions: purified E. faecalis HMGR, NADPH absorbance 340 nm kinetics; series mostly up to 100 µM
row,Structure (SMILES),outcome
1,Cc1cc(=O)[nH]c(SCCOc2ccc3c(c2)CCC3)n1,inactive
2,NS(=O)(=O)c1ccc(CCN=C(NS(=O)(=O)c2cccs2)c2ccccc2)cc1,inactive
3,CC(=O)N1CC2(C)CN(C(C)=O)CC(C)(C1)C2,inactive
4,COc1ccc(-c2nn(-c3ccccc3)cc2/C=N/Nc2cccc(C(=O)O)c2)cc1,inactive
5,O=C(NCCCn1ccnc1)c1ccc(S(=O)(=O)N2CCOCC2)cc1,inactive
6,Cc1nn(CCC(=O)NNC(=S)Nc2ccc([N+](=O)[O-])cc2)c(C)c1[N+](=O)[O-],inactive
7,Cc1c(NS(=O)(=O)c2ccc3c(c2)Cc2ccccc2-3)c(=O)n(-c2ccccc2)n1C,inactive
8,Cc1ccc(N2CCN(C(=O)c3ccccc3NC(=O)/C=C\C(=O)O)CC2)cc1,inactive
9,O=C(Nc1ccccn1)c1cccc(S(=O)(=O)N2CCOCC2)c1,inactive
10,Cc1c(NC2(c3nnnn3-c3ccc(Br)cc3)CCCCC2)c(=O)n(-c2ccccc2)n1C,inactive
11,Cc1ccc(S(=O)(=O)N2CCCC2C(=O)Nc2nc3ccccc3s2)cc1 (configuration not stated),inactive
12,Cc1cc(=O)[nH]c(SCC(=O)C23CC4CC(CC(C4)C2)C3)c1C#N,inactive
13,OC(COc1ccc(Cl)cc1)CN1CCCCC1 (configuration not stated),inactive
14,Cc1ccc(/C=C/C(=O)O)cc1S(=O)(=O)NCCCO,inactive
15,CCN(CC)S(=O)(=O)c1cccc(C(=O)Nc2cc(C)cc(C)c2)c1,inactive
16,CCN(C(=O)CCc1nc(-c2ccccc2F)no1)c1cc(OC)ccc1OC,inactive
17,O=C(N/N=C/c1ccc(OC(F)F)cc1OC(F)F)c1cccc(S(=O)(=O)N2CCOCC2)c1,inactive
18,CCCCC(c1nnnn1CCOC)N1CCN(CC)CC1 (configuration not stated),inactive
19,CC1=C(C)C(=O)C(N2CCOCC2)=CC1=O,inactive

row,Structure (SMILES),outcome
1,Cn1c(CSc2nc3ccccc3s2)nc2ccccc21,inactive
2,CO/N=C/c1ccc(N2CCCC2)c([N+](=O)[O-])c1,inactive
3,COC(=O)C(C(=O)OC)c1ccc(N)cc1,inactive
4,O=C(NC(=S)N(CC1CCC1)CC1CCCO1)c1cccc([N+](=O)[O-])c1 (configuration not stated),inactive
5,COC(c1ccccc1)c1nnc(CCC(=O)NCCC(C)C)o1 (configuration not stated),inactive
6,Cc1nn(-c2cc(N3CCCCCC3)ccc2[N+](=O)[O-])c(=O)c2ccccc12,inactive
7,COCC(C)NC(=O)CSc1nc(-c2ccccc2)c(-c2ccccc2)o1 (configuration not stated),inactive
8,COc1cc(C#N)ccc1OCC(=O)c1ccc2c(c1)OCCO2,inactive
9,CC(=O)C1=C(O)C(=O)N(C)C1c1ccccc1F (configuration not stated),inactive
10,O=C(c1cccs1)N(c1ccc(F)cc1)C1C=CS(=O)(=O)C1 (configuration not stated),inactive
11,COc1cc(SC)ccc1C(=O)NCc1ccc(C)cc1,inactive
12,CCOC(=O)Cc1nn(Cc2ccccc2)c(=O)c2ccccc12,inactive
13,Clc1ccc(NNc2ccnc3cc(Cl)ccc23)cc1,inactive
14,C/C(=N\Nc1ccc(C(=O)O)cc1)c1ccc(-n2ccnc2)cc1,inactive
15,C=CCNC(=O)C(C#N)c1nc2ccccc2nc1N1CCCCCC1 (configuration not stated),inactive
16,CN(Cc1nc(-c2cnccn2)no1)C1CC(C)(C)NC(C)(C)C1,inactive
17,COc1ccc2oc(=Nc3ccc(C(=O)O)cc3)c(C(=O)NCc3ccco3)cc2c1,inactive
18,COc1cc(OC)c(OC)cc1/C=N/NC(=S)NCCN1CCOCC1,inactive
